The values that follow come from PubChem BioAssay AID720526 (National Center for Advancing Translational Sciences (NCATS), 2013).

The assay is described as follows: qHTS Assay for NPC1 Promoter Activators: Hit Validation Using Renila Luciferase Read-Out for NPC1. From the text: Niemann Pick Type C (NPC) is a rare neurodegenerative lipidosis that is characterized by lipid storage in the endosomal/lysosomal system. Treatment modalities for this devastating disease are currently non-existent due to the severe obstacles associated with accessing the central nervous system with proteins or genes. The majority of mutations causing NPC disease are missense mutations that are distributed throughout the length of the NPC1 protein, with the most prevalent being the I1061T allele. Although NPC1 mutant proteins may be functional, they are typically trapped in the ER due to misfolding. […] We have developed and optimized a cell based renilla luciferase reporter assay in 1536 well format for the identification of up-regulators of the mutant Rab9 promoter. This assay presents data on the validation of hits from the primary screen, which used a firefly luciferase read-out. NIH Chemical Genomics Center [NCGC] NIH Molecular Libraries Probe Production centers Network [MLPCN] MLPCN Grant: MH089375 Assay Submitter (PI): Yiannis A. Ioannou
Huh7 cells stably expressing NPC promoter-luciferase will be seeded at 1,500 cells/well in 5 uL in 1,536-well white opaque plates with 23 nL/well of compound in DMSO solution. The assay plates will be incubated at 37 deg C for 24 hours, after which 3 uL/well BriteLite plus luciferase detection reagent mixture (Perkin Elmer) will be added. Luminescence signal will be measured in a ViewLux plate reader (Perkin Elmer) after a 10 minute incubation at the room temperature.

Structures are written as SMILES. Inconclusive results are not listed. Active and inactive are the calls of the source. Calls follow the shape of the dose curve; as a rule, active = well fitted activation curve with a large enough effect; inconclusive = small, poorly fitted or top-dose-only effect; inactive = no such curve, though single readings can be large or run the other way.

With `CN1CCc2cc3c(c4c2C1Cc1ccccc1-4)OCO3` (stereo unspecified), the result was inactive.
Next, `COc1cccc(CCNCc2ccc(SC)cc2)c1`: “inactive”.
The same measure for `Cc1cccn2c(NCC3CCCO3)c(C(C)C)nc12` (stereo unspecified): “inactive”; for `O=C1c2ccccc2C(=O)N1Cc1nc2ccccc2c(=O)n1-c1cccnc1`: “inactive”; for `COc1ccc(C(CC(=O)N2CCC3(CC2)OCCO3)NS(=O)(=O)c2ccc(F)cc2)cc1` (stereo unspecified): “inactive”.
Next, `CCC(=NCc1cccnc1)c1c(O)n(-c2ccccc2)c(=O)[nH]c1=O`: “inactive”.
